Screening data deposited in PubChem BioAssay by National Center for Advancing Translational Sciences (NCATS).
KB-V1 cytotox: KB-V1 MDR subline cytotoxicity. KB-V1 MDR cells viability, CellTiter-Glo, 72 h. Potency, µM (top dose mostly 46.1 µM), usual class: cytotoxic. hit rate 3.4% among 400,000; note: nearly all actives have a fitted effect of over 60% in size
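In this primary screen, KB-V1 cells overexpressing P-gp are incubated with library compounds (lowest to highest concentration) for 72 h at 37 degrees C before a luminescent ATP viability read.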
Gal4-VP16 FLuc: inhibits Gal4-VP16 luciferase reporter, ROR gamma counter-screen. AID 2546. Drosophila S2 Gal4-VP16 UAS-luciferase, luminescence, 20 h. Potency, µM (titrated, usually from 53.6 µM), most hits filed as inhibitors. hit rate 3.5% among 310,000;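 note: Gal4-VP16 expression switched on by copper sulfate through the metallothionein promoter; nearly all actives have a fitted effect of over 50% in size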
RORg inh: inhibitors of mouse ROR gamma transcriptional activity. AID 2551. Drosophila S2 Gal4-RORgamma UAS-luciferase reporter, 20 h. hit rate 5.4% among 310,000. Potency, µM (highest dose often 53.6 µM), hits mostly inhibitors. P51450; note: nearly all actives have a fitted effect of over 60% in size
Target sequence (P51450 whole entry, looked up, the tested form may be a part): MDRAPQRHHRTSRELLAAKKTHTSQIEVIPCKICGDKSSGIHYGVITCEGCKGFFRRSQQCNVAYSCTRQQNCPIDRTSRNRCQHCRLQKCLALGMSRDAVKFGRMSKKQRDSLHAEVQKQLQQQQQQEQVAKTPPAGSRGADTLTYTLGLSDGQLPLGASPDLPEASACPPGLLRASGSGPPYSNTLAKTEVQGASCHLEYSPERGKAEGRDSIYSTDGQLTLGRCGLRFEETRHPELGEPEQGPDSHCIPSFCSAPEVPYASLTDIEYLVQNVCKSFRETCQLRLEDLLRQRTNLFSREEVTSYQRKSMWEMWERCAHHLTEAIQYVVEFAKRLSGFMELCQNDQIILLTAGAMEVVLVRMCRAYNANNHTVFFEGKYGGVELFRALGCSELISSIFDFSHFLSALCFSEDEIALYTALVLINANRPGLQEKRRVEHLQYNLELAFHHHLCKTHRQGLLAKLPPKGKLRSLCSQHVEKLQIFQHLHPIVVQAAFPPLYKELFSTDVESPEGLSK
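Luciferase reporter read in Schneider cells carrying Gal4-RORγ (mouse) and UAS-Photinus luciferase; cells given compound 1 h before 700 uM copper sulfate induction, then incubated 20 h at ambient temperature.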
KB-3-1 tox: KB-3-1 parental cell cytotoxicity | hit rate 1.4% among 400,000 | Potency, µM (highest dose often 46.1 µM), most hits filed as cytotoxic | KB-3-1 viability, CellTiter-Glo ATP luminescence, 72 h; note: nearly all actives have a fitted effect of over 60% in size
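KB-3-1 cells, DMEM (no phenol red) + 10% FBS; compound by pin transfer, 72 h, 37 °C. Readout: CellTiter-Glo luminescence after 10 min. Data normalized, curve-fitted.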
SW480 rereplic: inducers of DNA re-replication in SW480 colon cancer cells | SW480 DNA re-replication, Hoechst DNA content imaging, 48 h | Potency, µM (top dose mostly 46.1 µM), usual class: activators | hit rate 1.8% among 340,000; note: nearly all actives have a fitted effect of over 55% in size
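DNA re-replication was detected as more nuclei of elevated Hoechst intensity after 48 hr exposure to compound (23 nL pinned per well of 250 cells).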
MCF10A rereplic: DNA re-replication induction in MCF 10a cells; MCF 10A DNA re-replication, Hoechst nuclear intensity, 48 h; Potency, µM (doses to about 46.1 µM), hits mostly activators; hit rate 2.9% among 350,000; AID 624296; note: nearly all actives have a fitted effect of over 50% in size
Large screens that a line does not name were inactive. Shown are actives, neighbours in structure and some others; about 10% of the full set was active somewhere. Calls come from the whole dose curve; as a rule, active = well fitted curve in the direction sought with a large enough effect; inconclusive = small, poorly fitted or top-dose-only effect, or another doubt; inactive = no such curve, though single readings can be large; an effect the other way counts as inactive or inconclusive.

COCCNC(=O)/C(C#N)=C/c1cn(CC(=O)NCc2ccco2)c2ccccc12	none
COc1ccc2c(c1)CCc1c(C(=O)NCCN3CCOCC3)noc1-2	KB-V1 cytotox 12µM
COc1ccc(/C=C/C(=O)c2ccccc2)cc1COc1ccccc1F	KB-V1 cytotox inconclusive, Gal4-VP16 FLuc inconclusive, SW480 rereplic 14.6µM, MCF10A rereplic inconclusive
CCn1c(SCCOc2ccc(Cl)cc2)nnc1-c1cccs1	KB-V1 cytotox 9.2µM
CCCn1c(=N)c(C(=O)NCC2CCCO2)cc2c(=O)n3cccc(C)c3nc21 (centres undefined)	KB-3-1 tox 21µM, SW480 rereplic inconclusive, MCF10A rereplic 12µM
O=C(NCc1cccnc1)C1C2C=CC(C2)C1C(=O)Nc1cccc(C(F)(F)F)c1 (centres undefined)	none (no result: Gal4-VP16 FLuc, RORg inh, SW480 rereplic, MCF10A rereplic)
CC1=NN(C(N)=S)C(=O)C1N=Nc1cccc2ccccc12 (centres undefined)	Gal4-VP16 FLuc 2.8µM, RORg inh 0.63µM (no result: KB-V1 cytotox, KB-3-1 tox, SW480 rereplic, MCF10A rereplic)
COc1ccc(N2CCN(C(=O)Cn3cnc4sc(C)c(S(=O)(=O)N5CCCCC5)c4c3=O)CC2)cc1	none (no result: Gal4-VP16 FLuc, RORg inh, SW480 rereplic, MCF10A rereplic)
Oc1ccc2c(c1)OCO2	none (no result: KB-V1 cytotox, KB-3-1 tox, SW480 rereplic, MCF10A rereplic)
CN1CCN(c2ncc3nc(-c4cccs4)c(=O)n(C[C@H]4CCCO4)c3n2)CC1	none (no result: KB-V1 cytotox, KB-3-1 tox, SW480 rereplic, MCF10A rereplic)
COc1ccccc1N1CCN(C(=O)c2ccc(Nc3nc4ccccc4n4nnnc34)cc2)CC1	none (no result: Gal4-VP16 FLuc, RORg inh, SW480 rereplic, MCF10A rereplic)
CCN(Cc1ccccc1)C(=O)Nc1ccc2c(c1)N(C)C(=O)c1ccccc1S2	none (no result: Gal4-VP16 FLuc, RORg inh, SW480 rereplic, MCF10A rereplic)
COc1ccc(C(=O)NC(=S)NCCc2ccccc2)cc1	Gal4-VP16 FLuc inconclusive, RORg inh 10µM
CCc1cccc(CC)c1NC(=O)COC(=O)CC1c2ccccc2CCN1S(=O)(=O)c1ccc(F)cc1 (centres undefined)	KB-V1 cytotox 18µM
COc1nc(Nc2ccccc2)nc(OC)n1	KB-V1 cytotox 8.2µM, KB-3-1 tox inconclusive, SW480 rereplic inconclusive, MCF10A rereplic inconclusive (no result: Gal4-VP16 FLuc, RORg inh)
COc1ccccc1/C=C/C(=O)Nc1cccnc1Cl	RORg inh inconclusive
COc1ccc(NC(=O)c2cc(C3CCCCN3C(=O)c3cc(OC)c(C)c(OC)c3)on2)c(C)c1 (centres undefined)	KB-3-1 tox inconclusive (no result: Gal4-VP16 FLuc, RORg inh, SW480 rereplic, MCF10A rereplic)
O=C1CC(SCCO)C(=O)N1c1ccccc1 (centres undefined)	none
C/C(=N\NC(=O)c1ccncc1)c1cc2ccccc2oc1=O	Gal4-VP16 FLuc 13µM, RORg inh 7.9µM, SW480 rereplic inconclusive
CC(=O)c1c(C(C)=O)c(C)n(Cc2ccc3c(c2)OCO3)c1C	KB-V1 cytotox 2.59µM, RORg inh inconclusive, KB-3-1 tox 13µM
Cc1cc(=O)n2[nH]c(C)cc2n1	none
O=C(CSc1ccccn1)Nc1ccc(NC(=O)CSc2ccccn2)cc1	none
Cc1c(Cl)c([N+](=O)[O-])nn1CCCC(=O)N1CCN(c2ccccc2)CC1	none
Cc1ccc(S(=O)(=O)N2CCOCC2)cc1NC(=O)COc1ccccc1Cc1ccccc1	MCF10A rereplic inconclusive (no result: Gal4-VP16 FLuc, RORg inh)
Cc1ccc(CNC(=O)c2cc3c(=O)n4cccc(C)c4nc3n(CC3CCCO3)c2=N)cc1 (centres undefined)	none (no result: KB-V1 cytotox, KB-3-1 tox, SW480 rereplic, MCF10A rereplic)
O=C(CSc1nnc(-c2ccccc2)n1-c1ccc(Cl)cc1)NNC(=S)Nc1ccccc1	KB-V1 cytotox inconclusive, Gal4-VP16 FLuc inconclusive, RORg inh inconclusive
CC(=O)NC(c1ccccc1)c1nc(-c2ccc(F)c(Cl)c2)cs1 (centres undefined)	none (no result: Gal4-VP16 FLuc, RORg inh, SW480 rereplic, MCF10A rereplic)
OCCN1CCN(C2CCC(c3ccc(F)cc3)c3ccc(F)cc32)CC1 (centres undefined)	KB-V1 cytotox inconclusive, KB-3-1 tox inconclusive, SW480 rereplic inconclusive, MCF10A rereplic 21µM (no result: Gal4-VP16 FLuc, RORg inh)
O=C(CC(=O)N/N=C/c1ccc(Cl)cc1Cl)NCc1ccccc1	KB-V1 cytotox inconclusive
